Source: PubChem
The full list was thinned out, with hits kept by preference.
LmPK inh: qHTS Assay for Inhibitors of Leishmania Mexicana Pyruvate Kinase (LmPK). Q27686. purified LmPK, Kinase-Glo ATP luminescence, 1 h. Potency, µM (highest dose often 57.5 µM), inactives show at the top dose activity change, negative = inhibition, most hits filed as inhibitors. 290,000 compounds, 0.37% hits. AID 1721, 2009; note: potency is the fitted concentration of half-maximal effect; % is set by controls: 0 for no effect and ±100 for the full control effect
Target sequence (Q27686 whole entry, looked up): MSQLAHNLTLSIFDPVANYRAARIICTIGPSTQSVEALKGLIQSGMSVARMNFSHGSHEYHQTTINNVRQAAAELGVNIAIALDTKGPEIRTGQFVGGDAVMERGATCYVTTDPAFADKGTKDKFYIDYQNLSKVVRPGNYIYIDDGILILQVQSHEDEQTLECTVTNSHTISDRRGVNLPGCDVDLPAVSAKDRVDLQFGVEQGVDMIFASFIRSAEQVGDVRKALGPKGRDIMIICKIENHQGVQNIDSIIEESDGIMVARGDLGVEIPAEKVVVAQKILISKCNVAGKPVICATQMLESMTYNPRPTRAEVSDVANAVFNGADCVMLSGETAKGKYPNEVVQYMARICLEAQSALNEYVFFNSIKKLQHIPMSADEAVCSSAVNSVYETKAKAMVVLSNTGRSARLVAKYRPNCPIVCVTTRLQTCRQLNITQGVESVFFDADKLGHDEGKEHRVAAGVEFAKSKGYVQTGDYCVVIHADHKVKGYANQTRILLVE
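Screened at intermediate enzyme activity to detect both inhibitors and activators: LmPK at 0.1 nM, with a 0.5 nM enzyme column as activation reference. PEP 0.5 mM, ADP 0.1 mM; ATP detected by luminescence after 1 h.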
CHX counter: Cycloheximide Counterscreen for Small Molecule Inhibitors of Shiga Toxin | cell reporter, cycloheximide protein synthesis inhibition counterscreen | max response, % | 300,000 compounds, 12% hits | AID 2314, 2010; in the data active = max response mostly above about 13%, no sharp cut-off; inactive = mostly below about 14%; note: read at 38.3 µM for the half of the compounds with a filed dose; 0% is about no effect
Shiga inhibitor: A qHTS for Small Molecule Inhibitors of Shiga Toxin. inhibition, % at 38.7 µM. Vero cells, Shiga toxin protein synthesis inhibition reporter. 290,000 compounds, 9.2% hits. AID 2315, 2010; in the data active = inhibition mostly above about 28%, no sharp cut-off; inactive = mostly below about 43%; note: 0% is about no effect
Giardia FBPA inh: qHTS Assay for Inhibitors of Fructose-1,6-bisphosphate Aldolase from Giardia Lamblia; A8B2U2; purified Giardia FBPA; Potency, µM (highest dose often 59.6 µM), inactives show at the top dose activity, negative = inhibition, most hits filed as inhibitors; 290,000 compounds, 0.71% hits; note: potency is the fitted concentration of half-maximal effect; % is set by controls: 0 for no effect and ±100 for the full control effect; nearly all actives have a fitted effect of over 55% in size
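40 nM FBPA preincubated 10 min at RT with compound (up to 57.5 uM final), then substrate plus GAPDH/TPI/NAD/arsenate coupling and diaphorase/resazurin added. Fluorescence read after 20 min at RT, 525/598 nm.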
Sm TGR inh: qHTS Assay for the Inhibitors of Schistosoma Mansoni Peroxiredoxins | AID 485364, 2010 | 360,000 compounds, 3% hits | purified TGR, DTNB reduction, TNB absorbance 405 nm | Potency, µM (titrated, usually from 114 µM), for inactives: at the top dose activity change, negative = inhibition, most hits filed as inhibitors; note: potency is the fitted concentration of half-maximal effect; % is set by controls: 0 for no effect and ±100 for the full control effect; nearly all actives have a fitted effect of over 60% in size
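TGR 20 nM + NADPH 100 uM (dispensed conc.), cpd preinc 15 min RT; start with NADPH (500 uM addition) then DTNB (15 mM addition). Kinetic TNB absorbance, 405 nm filter. Four-parameter Hill fit across titration.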
TbPYK inhibitor: qHTS of Trypanosoma Brucei Inhibitors; pyruvate kinase (Trypanosoma brucei), Q57TT1; TbPYK enzyme, Kinase-Glo Plus ATP luminescence, 45 min; Potency, µM (titrated, usually from 76.8 µM), for the others: top-dose activity, negative = inhibition, most hits filed as inhibitors; 410,000 compounds, 0.12% hits; note: potency is the fitted concentration of half-maximal effect; % is set by controls: 0 for no effect and ±100 for the full control effect; nearly all actives have a fitted effect of over 50% in size
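Luminescent Kinase-Glo Plus end-point after 45 min room-temperature reaction of T. brucei pyruvate kinase started with 130 uM ADP (final). Buffer TEA 50 mM pH 7.2 with KCl, MgCl2, BSA, Tween-20; titration-based qHTS with fitted concentration-effect curves.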
An asterisk follows results filed as active; ? = inconclusive; . = no result given; + = active, no number; [ ] = dose if it differs, or a comment. Unless noted, calls come from the whole dose curve; as a rule, active = well fitted curve in the direction sought with a large enough effect; inconclusive = small, poorly fitted or top-dose-only effect, or another doubt; inactive = no such curve, though single readings can be large; an effect the other way counts as inactive or inconclusive.

SMILES | LmPK inh | CHX counter | Shiga inhibitor | Giardia FBPA inh | Sm TGR inh | TbPYK inhibitor
N/C(=N\OC(=O)CCC1CCCC1)c1ccccn1 | ? | 52* | 65* | 4% | -2% | -24%
COc1cccc(CNc2ccccc2O)c1OCc1ccccc1F | -5% | -3 | 27 | ? | -15% | -6%
CCc1ccc(NC(=O)[C@H](C)NC(=O)C2CCN(C(=O)[C@@H](N)Cc3ccccc3)CC2)cc1 | 0% | 16* | 23* | ? | 0% | 6%
O=C(CSc1nnc(Cc2cccs2)n1Cc1ccco1)Nc1cc(Cl)cc(Cl)c1 | 2% | -3 | -16 | 3% | 35µM* | 3%
CCN(CC)C(=O)N1CCN(c2c([N+](=O)[O-])c(=O)oc3ccccc23)CC1 | . | . | . | . | -27% | 0%
COc1ccc(NC(=O)OCC(C)C)cc1OC | -2% | 21* | 50* | 1% | ? | -16%
CC(C)[C@H](NC(=O)c1ccccc1)C(=O)OCC(=O)c1ccccc1F | -2% | 16* | 20 | 0% | 8% | -4%
O=c1c(S(=O)(=O)c2ccccc2)cn(Cc2ccc(F)cc2)c2cc(N3CCCC3)c(F)cc12 | . | . | . | . | 0% | 5%
c1ccc(CCCNCC2COc3ccccc3O2)cc1 (stereo not drawn) | 8% | 5 | -4 | 1% | ? | 0%
O=C(C[n+]1ccc2ccccc2c1)c1ccccc1 | 0% | 20* | 39 | -7% | 0% | -5%
COc1ccc2nc(NC(=O)CCc3cc(OC)c(OC)c(OC)c3)sc2c1 | 5% | 8 | -16 | -8% | 2% | 3%
O=C(CNCCO)N1CCc2ccccc21 | 1% | 1 | 16 | 9% | -4% | -6%
CC(C)(C)c1cc(CNC(=O)C2CCC(=O)N(Cc3ccccc3F)C2)[nH]n1 (stereo not drawn) | . | . | . | . | . | 0%
S=c1[nH]nc(-c2cc(-c3ccco3)[nH]n2)n1-c1ccccc1Cl | 21% | 3 | 7 | ? | 40µM* | ?
Cc1ccc(S(=O)(=O)N(C)CCCC(=O)N2CCN(c3ccccn3)CC2)cc1 | -1% | -2 | 16 | 2% | -6% | 2%
Cc1ccccc1NC(=O)CCCCCN1C(=O)[C@@H]2Cc3ccccc3CN2C1=O | -12% | 12 | -16 | . | 2% | 5%
COc1ccc(OC)c(NC(=O)Cn2c(=O)c3cccn3c3ccccc32)c1 | . | . | . | . | 1% | -2%
COc1ccccc1NC(=O)N(Cc1ccco1)Cc1cc2c(C)ccc(C)c2[nH]c1=O | 1% | -3 | -3 | 3% | 32µM* | 1%
CC(C)(C)C(=O)NCCCC(=O)O | . | . | . | . | . | 0%
Oc1ccc(CNc2ccc(C(F)(F)F)cc2Cl)c2cccnc12 | . | . | . | . | 1µM* | .
CN(C)c1ccc2c(c1)N=C(c1ccco1)OP2(=S)N1CCOCC1 (stereo not drawn) | -10% | 31* | 77* | -18% | 0% | ?
O=[N+]([O-])c1ccc(O)c(/C=N/NC(=S)Nc2ccc(Cl)cc2Cl)c1 | 4% | -2 | 28 | 17% | 8% | 8%
COc1cccc(/C=N/NC(=O)c2cnccn2)c1 | -15% | 75* | 86* | -6% | 1% | 0%
CC1COC2=C1C(=O)C(=O)c1c2ccc2c1CCCC2(C)C (stereo not drawn) | . | 36 | 53* | 1.6µM* | . | .
CN1C(c2ccccc2)CCOS1(=O)=O (stereo not drawn) | 0% | 0 | -5 | 11% | -6% | -1%
SMILES | LmPK inh | CHX counter | Shiga inhibitor | Giardia FBPA inh | Sm TGR inh | TbPYK inhibitor
Cc1ccc(-c2cc(=O)c3ccccc3[nH]2)cc1 | 5% | 29* | 112* | 4%[136 µM] | 1% | 1%
CNC(=O)COC(=O)c1cc2c(s1)CCCC2 | 2% | 24* | 47 | 4% | -2% | -2%
O=C(O)/C(=N/NC(=O)c1ccc(Cl)cc1)c1ccccc1 | 1% | 23* | 13 | -2% | -3% | -15%
CCCCc1ccc(-c2ccc(Br)cc2)nc1 | -11% | 35* | 86* | 0% | 0% | 3%
CN(CCCC(=O)N1CCN(c2ncccn2)CC1)S(=O)(=O)c1ccc(F)cc1 | . | . | . | . | . | -7%
Cc1ccc(NC(=O)c2cc(NC(=O)c3ccco3)ccc2N2CCOCC2)cc1Cl | -1% | -2 | -9 | -3% | -1% | -14%
O=C1C=C(c2ccccc2)C(c2ccccc2)C1 (stereo not drawn) | . | . | . | . | . | 3%
CC(=O)Nc1ccc(Nc2ncnc3c2cnn3-c2cccc(C)c2)cc1 | 1% | 33* | 55* | 3% | 2% | 6%
CCC(Sc1ncccc1Nc1ccccn1)C(=O)O (stereo not drawn) | . | . | . | . | . | -2%
Cc1ccc(NC(=O)c2cc(S(=O)(=O)N3CCc4ccccc43)ccc2F)cc1Cl | . | . | . | . | 6% | -2%
O=Cc1cccc(OC(=O)c2ccc(Cl)cc2Cl)c1 | 1% | 26* | 51 | -3% | 0% | .
COc1cc(C(=O)N2CCCCCCC2)ccc1OC1CCN(C(C)=O)CC1 | -7% | 30* | 43* | -4% | -13% | -3%
Cc1cccc(-c2ccc3ncnc(NCc4cc(C)cs4)c3c2)c1 | . | . | . | . | 5% | .
Nn1c(SCc2ccccc2)nc2ccccc21 | -9% | 69* | 69* | . | -2% | -3%
CCc1nc2ccccc2n1CCc1ccccc1 | -1% | -2 | -2 | -16% | -4% | -1%
CN(CC(=O)N1CCN(c2ccccn2)CC1)S(=O)(=O)c1ccccc1 | -6% | 43* | 50* | 6% | -1% | -5%
CC(=O)c1c(C)[nH]c(C(=O)OCc2ccc(Br)cc2)c1C | -1% | 45* | 69* | 0% | 5% | -1%
Cc1ccsc1C(=O)Nc1ccc2c(c1)OCCO2 | 16µM* | 29* | 27* | -8% | -1% | ?
CCOC(=O)C(N)CSC1CC(=O)N(CCc2ccccc2)C1=O (stereo not drawn) | 0% | -2 | -4 | ? | 8.9µM* | 4%
Cc1cnc(NC(=O)c2cc3ccccc3o2)s1 | -20% | 18* | 47 | -16% | 3% | 0%
